Assay results taken from PubChem BioAssay (NCI).
Where “and” joins values, the source holds several entries; their conditions need not be identical. Equal entries are not always repeated. About 83,000 compounds went through this panel and 20% of them were active in at least one assay; those are over-represented in the sample as a whole.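 Results are percent growth after 48 hours of single-concentration exposure. 100 means growth as in untreated cells, lower positive values show inhibition; negative values down to -100 show cell death.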 Calls of active or inactive are those of the source. The calls were made as follows: active = growth percent below 10; inactive = the rest.

Test system: MDA-MB-468 breast
Test: NCI-60 one-dose screen, 48 h (100 = growth as untreated, 0 = no growth, -100 = all killed)
Conditions: 10 µM unless noted

Q: For `COc1ccc(/C=C(/C(=O)N2CCN(c3ccc(C)cc3)CC2)c2cc(OC)c(OC)c(OC)c2)cc1N`, which growth is on record?
A: Its growth is 29.6% (inactive).

Q: For `O=C(CN1CCN(c2cc3c(cc2F)c(=O)c(C(=O)O)cn3C2CC2)CC1)Nc1ccc(Cl)cc1`, which growth is on record?
A: The growth was 86% (inactive) and 91.1% (inactive).

Q: With `NCCSSC/C=C\CSSCCN` as the compound, how does the growth read?
A: The growth was 94.6% (inactive).

Q: Which growth does the source give for `CC(C)=CCNc1ncnc2c1ncn2C1OC(CO)C(O)C1O` (stereo not given) here?
A: The growth was -44.4% [1 mM] (active).

Q: With `C=CC(=O)NCc1ccc(Nc2nccc(-c3ccc(N4CCCC4)c(C#N)c3)n2)cc1` as the compound, how does the growth read?
A: The growth was 15.7% (inactive).

Q: With `O=C(NCCc1ccccc1)Nc1ccc2cc3ccc(NC(=O)NCCc4ccccc4)cc3nc2c1` as the compound, how does the growth read?
A: Its growth is -5.36% (active).

Q: `CC(C)(C)c1cc(C(=O)Nc2ccccc2C(=O)NCCN)cc(C(C)(C)C)c1` was tested. Which growth did it give?
A: The growth was -76.7% (active).

Q: `CC(=O)Nc1ccc(C(=O)/C=C/c2ccccc2)cc1` was tested. Which growth did it give?
A: The growth was 90.8% (inactive).

Q: Which growth does the source give for `O=C1C=CC(=O)N1C1c2ccccc2-c2ccccc21` here?
A: Its growth is 66.9% (inactive).

Q: How did the growth turn out when `CCCCCCCCCCCCCCC(C(=O)OCC)C(=O)OCC` was run?
A: Its growth is 95.9% (inactive).

Q: For `COc1cc(-c2nccc3cc4c(cc23)OCO4)cc(OC)c1OC`, which growth is on record?
A: Its growth is -6.2% (active) and 5.32% (active).

Q: With `O=C(CN1CCN(c2cc3c(cc2F)c(=O)c(C(=O)O)cn3C2CC2)CC1)Nc1ccc(C(=O)/C=C/c2ccc(Cl)cc2)cc1` as the compound, how does the growth read?
A: The growth was 95.1% (inactive).

Q: How did the growth turn out when `Cc1cccc(N2CCN(CC(O)COc3ccc(Cl)cc3)CC2)c1` (stereo not given) was run?
A: Its growth is 107% (inactive).

Q: With `COc1ccc(/C=C/C(=O)c2cc(O)ccc2O)cc1` as the compound, how does the growth read?
A: Its growth is 71.2% (inactive).

Q: Which growth does the source give for `CCOC(=O)C1=C(C)NC(=O)NC1c1cc(=O)oc2ccc(C)cc12` (stereo not given) here?
A: Its growth is 106% (inactive).

Q: With `O=[N+]([O-])c1ccc(Sc2cccc[n+]2[O-])c2nonc12` as the compound, how does the growth read?
A: Its growth is 49.3% (inactive).

Q: Which growth does the source give for `CN[C@@H]1C(OC2[C@H](O[C@H]3[C@H](O)[C@@H](O)[C@H](N=C(N)N)[C@@H](O)[C@@H]3N=C(N)N)OC(C)[C@]2(O)CO)OC(CO)C(O)C1O` (stereo not given in full) here?
A: Its growth is 108% (inactive).

Q: For `CC(=O)c1c(OCC#N)ccc2c(C)cc(=O)oc12`, which growth is on record?
A: The growth was 93.2% (inactive).

Q: With `CCn1cc(C2NC(=O)c3ccccc3N2)c2cccc(C)c21` (stereo not given) as the compound, how does the growth read?
A: Its growth is 17.9% (inactive).

Q: Which growth does the source give for `Nc1nc2c3ccncc3cc(-c3cccc(Cl)c3)c2c2cnccc12` here?
A: The growth was 36.6% (inactive).

Q: `O=C1/C(=C/c2ccccc2)SC(=Nc2ccccc2)N1Nc1ccccc1` was tested. Which growth did it give?
A: Its growth is 1.39% (active).

Q: How did the growth turn out when `COc1ccc(-c2nn(-c3cccc(Cl)c3)cc2C2CC(c3ccccc3)=NN2C(C)=O)cc1` (stereo not given) was run?
A: Its growth is 80.9% (inactive).

Q: With `COc1ccc(NC(=O)c2sc3nc(C)c(C(C)=O)cc3c2N)cc1` as the compound, how does the growth read?
A: Its growth is 91.8% (inactive).

Q: For `O=C1Nc2c(c(=O)n(-c3ccccc3)c3ccccc23)C(c2ccc(Cl)cc2)N1` (stereo not given), which growth is on record?
A: Its growth is 119% (inactive).

Q: Which growth does the source give for `COc1cc(N)c2ncccc2c1SC` here?
A: Its growth is 107% (inactive).

Q: For `O=c1cc(-c2ccccc2)[nH]c2ccccc12`, which growth is on record?
A: Its growth is 59.5% (inactive).

Q: `CCOC(=O)c1cc(C)n(-c2ccc(C(=O)O)cc2)c1C` was tested. Which growth did it give?
A: Its growth is 65.5% (inactive).

Q: `O=S(=O)(NCCNc1nccc(-c2c(-c3ccc(F)c(O)c3)nc3sccn23)n1)c1ccc(O)cc1` was tested. Which growth did it give?
A: The growth was 31.4% (inactive).

Q: With `N#CN1CC[C@H](C(=O)Nc2ncc(-c3ccncc3)s2)C1` as the compound, how does the growth read?
A: The growth was -35.7% (active).

Q: With `CCC1=CC2CN(C1)Cc1c([nH]c3ccccc13)[C@@](C(=O)OC)(c1cc3c(cc1OC)N(C)[C@H]1[C@@](O)(C(=O)OC)[C@H](OC(C)=O)[C@]4(CC)C=CCN5CC[C@]31[C@@H]54)C2` (stereo not given in full) as the compound, how does the growth read?
A: Its growth is 44.4% (inactive).

Q: `CN1[C@@H]2CC[C@H]1/C(=C\c1ccccc1)C(=O)/C2=C/c1ccccc1` was tested. Which growth did it give?
A: The growth was 16.2% (inactive).

Q: Which growth does the source give for `COC(=O)c1c2c(c(C)[n+]([O-])c1C)C(=O)C=C(NCc1ccc(F)c(Cl)c1)C2=O` here?
A: The growth was -70.5% (active).

Q: With `CC(=O)Oc1ccccc1C(=O)Nc1ccc(C(=O)/C=C/c2cccs2)cc1` as the compound, how does the growth read?
A: Its growth is 109% (inactive).

Q: With `COS(=O)(=O)CCN(CCOS(C)(=O)=O)S(C)(=O)=O` as the compound, how does the growth read?
A: The growth was 104% (inactive).

Q: `Cc1[nH]c(-c2nc3ccccc3[nH]2)c(C)c1C(=O)N1CCOCC1` was tested. Which growth did it give?
A: Its growth is 91.6% (inactive).

Q: How did the growth turn out when `COc1ccc(SC2c3ccc(C)cc3Oc3nc(N)c(C#N)c(N)c32)cc1` (stereo not given) was run?
A: The growth was -51% (active).

Q: For `Cc1ccc(N=NC2C(=O)N(c3ccc(Cl)cc3)N(c3ccc(Cl)cc3)C2=O)cc1`, which growth is on record?
A: Its growth is 107% (inactive).

Q: `Nc1nnc2cc(Cl)ccc2n1` was tested. Which growth did it give?
A: Its growth is 101% (inactive).

Q: Which growth does the source give for `COc1ccc(NC(=O)c2ccc3c(c2)nc(-c2ccc(Cl)cc2)n3-c2cc(C(C)(C)C)[nH]n2)cc1` here?
A: The growth was 87.5% (inactive).

Q: Which growth does the source give for `C[C@]12C[C@@H](c3ccoc3)OC(=O)[C@@H]1CC[C@]1(C)[C@@H]2CC[C@@H](O)[C@]1(C)O` here?
A: Its growth is 88.3% (inactive).
